Assay results: PubChem BioAssay AID602342 (Broad Institute, 2012)
Among all 340,000 compounds or so, about 1,000 (0.29%) were called active.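 The calls were made as follows: active = mean replicate activation score at least 90 and every replicate individually at or above 90; inconclusive = only one of the two criteria met; inactive = neither criterion met.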 Only a selection was taken, and actives are over-represented in it overall.

Experiment: compounds raising miR-122 luciferase sensor output – cell-based, single point, plate reader, miR-122 inhibitor project, primary screen (AID 602342);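 also: higher luciferase means less miR-122 activity so hits act as miR-122 inhibitors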
Details: Huh7 miR-122 Renilla luciferase sensor, 48 h, stronger effect = higher value, neutral wells = 0, positive control = 100; at 16.7 µM unless noted

Structure (SMILES)	activation (reporter increase)
Cc1c(C)c(C)c(S(=O)(=O)NCCc2ccccn2)c(C)c1C	107% [at 12.5 µM] (active)
C[C@H](CO)N1C[C@H](C)[C@@H](CN(C)C(=O)C2CC2)Oc2ncc(-c3cccc(F)c3)cc2C1=O	-1.71% (inactive)
C[C@H](CO)N1C[C@H](C)[C@H](CN(C)C)Oc2ccc(NC(=O)c3ccncc3)cc2CC1=O	5.36% (inactive)
Cc1sc2ncnc(SCC(=O)NC3CCS(=O)(=O)C3)c2c1C (stereo not drawn)	-0.478% [at 12.5 µM] (inactive)
CCCC#Cc1cnc2c(c1)C(=O)N([C@H](C)CO)C[C@H](C)[C@H](CN(C)S(=O)(=O)c1cn(C)cn1)O2	-3.62% (inactive)
C[C@@H]1CN([C@@H](C)CO)C(=O)Cc2cc(NC(=O)Nc3ccc(F)cc3)ccc2O[C@@H]1CN(C)C	-1.94% (inactive)
C[C@@H]1CN([C@@H](C)CO)C(=O)c2cc(-c3cncnc3)cnc2O[C@H]1CN(C)C(=O)c1cccc(F)c1	-0.099% (inactive)
CC(=O)NS(=O)(=O)c1ccc(NC(=S)NC(=O)C(C)(C)C)cc1	-3.58% [at 12.5 µM] (inactive)
COc1ccc(NC(=O)N(C)C[C@H]2Oc3ccc(NS(=O)(=O)c4ccc(C)cc4)cc3C(=O)N([C@@H](C)CO)C[C@H]2C)cc1	3.8% (inactive)
CC(=O)N(C)C[C@@H]1Oc2cc(-c3cccnc3)ccc2S(=O)(=O)N([C@@H](C)CO)C[C@H]1C	0.602% (inactive)
O=C(Nc1cccc(S(=O)(=O)NC2=NCCC2)c1)c1ccc(F)cc1F	0.138% [at 12.5 µM] (inactive)
CCOC(=O)c1c(S(=O)(=O)NCC(=O)Nc2ccc(C)cc2)c(C)n(C)c1C	3.19% [at 12.5 µM] (inactive)
C[C@H]1CN([C@@H](C)CO)C(=O)c2cc(N(C)C)ccc2O[C@@H]1CN(C)S(=O)(=O)c1ccc(Cl)cc1	47.5% (inactive)
Cn1c(=O)n(C)c2cc(S(=O)(=O)Nc3ccc(F)cc3)ccc21	44% [at 12.5 µM] (inactive)
CO[C@@H]1CN(C)C(=O)c2ccc(NC(=O)C3CCC3)cc2OC[C@H](C)N(C(=O)CN(C)C)C[C@H]1C	-7.5% (inactive)
Cc1ccc(NS(=O)(=O)c2ccc(C(C)(C)C)cc2)cn1	23.7% [at 12.5 µM] (inactive)
COCCn1c(SCC(=O)Nc2ccc3c(c2)CCC3)nc2ccccc2c1=O	1.43% [at 12.5 µM] (inactive)
C[C@H](CO)N1C[C@H](C)[C@@H](CN(C)Cc2ccc3c(c2)OCO3)Oc2c(NC(=O)C3CCOCC3)cccc2C1=O	319% (active)
CSc1nc2ccc(NC(=O)c3c(F)cccc3F)cc2s1	-16% [at 12.5 µM] (inactive)
CN(C)C(=O)C[C@@H]1CC[C@H]2[C@@H](COC[C@H](O)CN2S(=O)(=O)c2ccccc2)O1	0.2% (inactive)
CS(=O)(=O)N1[C@H](C(=O)NCc2ccncc2)[C@@H](CO)[C@@H]2Cn3c(ccc(C4=CCCCC4)c3=O)[C@@H]21	1.3% (inactive)
CCN(C[C@@H]1[C@H](c2ccccc2)[C@@H](CO)N1CC1CC1)C(=O)c1ccccn1	-7.14% (inactive)

Structure (SMILES)	activation (reporter increase)
Cc1noc(C)c1S(=O)(=O)NCCc1ccc(S(N)(=O)=O)cc1	-7.32% [at 12.5 µM] (inactive)
C[C@@H]1CN([C@@H](C)CO)C(=O)c2cc(C#CC(C)(C)O)cnc2O[C@H]1CN(C)Cc1cccc(F)c1	0.476% (inactive)
Cn1cnc([N+](=O)[O-])c1Sc1ccccc1	217% [at 12.5 µM] (active)
COc1ccc(S(=O)(=O)Nc2cccc3c2O[C@H](CN(C)Cc2ccc4c(c2)OCO4)[C@H](C)CN([C@@H](C)CO)C3=O)cc1	2.28% (inactive)
O=C(c1ccccc1F)N1C[C@H]2[C@@H](c3ccccc31)[C@@H](CO)N2C(=O)c1ccc(F)cc1	471% (active)
Cc1ccccc1-c1cnc2c(c1)C(=O)N([C@@H](C)CO)C[C@@H](C)[C@@H](CN(C)CC1CCOCC1)O2	-4.12% (inactive)
CCc1ccc(-c2cc(C)no2)cc1S(=O)(=O)NCCc1ccc(S(N)(=O)=O)cc1	124% [at 12.5 µM] (active)
CCC(=O)N[C@H]1C=C[C@@H](CC(=O)NCC2CCCCC2)O[C@H]1CO	-4.01% (inactive)
COc1ccc(OCC(=O)NCCc2ccc(S(N)(=O)=O)cc2)cc1	-15.2% [at 12.5 µM] (inactive)
COCC(=O)Nc1ccc2c(c1)C(=O)N(C)[C@@H]1CC[C@@H](CC(=O)NCc3cccc(F)c3)O[C@@H]1CO2	41.7% (inactive)
COCCn1c(SCC(=O)c2[nH]c(C)c(C(C)=O)c2C)nc2ccccc2c1=O	272% [at 12.5 µM] (active)
COCCNC(=O)C[C@@H]1CC[C@H]2[C@H](COc3ccc(NS(=O)(=O)c4ccc(Cl)cc4)cc3C(=O)N2C)O1	12.5% (inactive)
COc1cc(NS(=O)(=O)c2ccc3ccccc3c2)c2ncccc2c1	152% [at 12.5 µM] (active)
Cc1sc2ncnc(SCC(=O)Nc3ccc(CN4CCCC4)cc3)c2c1C	2.95% [at 12.5 µM] (inactive)
CC1CCCCC1NC(=O)/C(C#N)=C/C=C/c1ccccc1[N+](=O)[O-] (stereo not drawn)	102% [at 12.5 µM] (active)
O=C(CCc1ccc(S(=O)(=O)NC2CCCCC2)cc1)NCc1ccccc1	101% [at 12.5 µM] (active)
O=C(O)c1ccc(F)c(S(=O)(=O)Nc2ccccc2)c1	3.15% [at 12.5 µM] (inactive)
CN(C)C(=O)[C@@H]1[C@@H](CO)[C@@H]2Cn3c(cccc3=O)[C@H]1N2CC1CCCCC1	-3.4% (inactive)
CCC(=O)N1[C@@H](CO)[C@@H]2c3ccccc3N(C(=O)c3ccccc3F)C[C@@H]21	-12.6% (inactive)
Cc1ccc(C(=O)Oc2ccc(C(=S)N3CCOCC3)cc2)cc1	-1.88% [at 12.5 µM] (inactive)
O=C1c2ccccc2C(=O)C1c1ccccc1F	-3.15% [at 12.5 µM] (inactive)
